PubChem BioAssay AID488 (PCMD, 2006)
Among all 62,000 compounds or so, about 40 (0.06%) were called active. For the sample, actives were picked, then their nearest neighbours and some compounds at random. Values without a mark were called inactive. No stated cut-off is given here; in the data, active means inhibition above about 22% (passing the limit was not always enough); inconclusive means no clear call, values can overlap the other calls.

These compounds were tested against Cathepsin B (Homo sapiens) (UniProt P07858) (assay: cathepsin B inhibitors from pooled compounds, primary screen, biochemical, compound mixtures, AMC fluorescence (AID 488;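 further: 0% = enzyme without compound and 100% = no enzyme blank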)). Details: Purified cathepsin B, AMC dipeptide fluorescence, stronger effect = higher value,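 ten-compound pools at 5 µM per compound and 50 µM total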.
COc1ccccc1-n1cnc2cc(NS(=O)(=O)c3ccccc3)ccc21 was tested, and the inhibition was 4.81%. Compound CCOc1ccc(CC(=O)Nc2ccc(S(=O)(=O)Nc3cc(C)on3)cc2)cc1OCC has an inhibition of 3.38%. With Cc1ccccc1-c1nc(CS(=O)(=O)CC(=O)N2CCc3ccccc3C2)c(C)o1 the inhibition was 4.15%. In the case of CCCOc1ccc(NC(=O)C2CCCNC2=O)cc1 (configuration not stated), the inhibition is reported as 0.055%. In the case of O=C(/C=N/O)Nc1ccccc1, the inhibition is reported as 3.15%. Work on C=CCn1c(SCc2cc(C(=O)OC)c(C)o2)nnc1-c1ccncc1 yielded an inhibition of -5.06%. Cn1c(=O)c2c(nc(N3CCCCCC3)n2CC(=O)c2ccc(Br)cc2)n(C)c1=O was tested, and the inhibition was 6.96%. For COc1ccc(OCCCC(=O)Nc2nnc(C3CCCO3)s2)cc1 (configuration not stated), the inhibition was -2.29%. C=CCNC(=O)c1cc(-c2ccccc2O)on1 showed an inhibition of -1.28%. Compound N#Cc1cccc(CSc2nnc(CCCO)n2-c2ccccc2)c1 has an inhibition of 22%. For Oc1ccc(-c2csc(Nc3cccnc3)n2)cc1, the inhibition was 2.75%. Compound COc1ccc(OC)c(CNC(=O)CCc2nc(-c3cccs3)no2)c1 has an inhibition of -0.11%. Compound CCCCNC(=O)c1ccccc1NC(=O)c1ccccc1N(C)S(C)(=O)=O has an inhibition of 7.15%. In the case of CCCC(CCC(=O)OC)(C(=O)OCC)c1csc(N)n1 (configuration not stated), the inhibition is reported as 6.54%. For COCC(=O)Nc1nnc(COc2ccccc2)s1, the inhibition was -8.97%. For O=C(NCc1cccnc1)c1ccc(CS(=O)(=O)c2ccc(Br)cc2)o1, the inhibition was 3.93%. Cn1c(SCC(=O)N2CCOCC2)nnc1-c1ccc(NC(=O)c2ccccc2F)cc1 was tested, and the inhibition was -2.64%. COc1cc2c(cc1NC(=O)CN1CCN(S(=O)(=O)c3ccc(F)cc3)CC1)oc1ccccc12 showed an inhibition of 2.98%. COC(=O)[C@H](CCSC)NC(=O)Nc1ccc(OC)cc1 was tested, and the inhibition was 1.64%. With CCCS(=O)(=O)N1CCCC(C(=O)NCCN2CCCCC2C)C1 (configuration not stated) the inhibition was 3.97%. For COCCCN(C(=O)Cn1ncc2c(=O)oc3ccc(C)cc3c21)C(C)c1ccncc1 (configuration not stated), the inhibition was 1.95%. With Cc1ccc(C(=O)Nc2ccc3c(c2)OCO3)cc1S(=O)(=O)N1CCCCC1 the inhibition was 62.7% (active). Work on COc1ccc(S(=O)(=O)N2CCCCC2)cc1Br yielded an inhibition of 2.55%. O=c1[nH]nc(CSCc2ccccc2Cl)[nH]1 showed an inhibition of 4.72%. CCN(CC)P(=O)(/C(Cl)=C\Nc1c(C)n(C)n(-c2ccccc2)c1=O)N(CC)CC was tested, and the inhibition was -1.45%. CCC(C)Sc1nc(C)nc2c1c(=O)n(C)c(=O)n2C (configuration not stated) showed an inhibition of 2.91%. Work on O=C(Cn1c(-c2ccc(Cl)cc2)noc1=O)N1CCN(c2ccccc2F)CC1 yielded an inhibition of -2.31%. Compound CC(c1nnc(SCC(=O)Nc2sccc2C#N)n1-c1ccc(Cl)cc1)N(C)C (configuration not stated) has an inhibition of 5.86%. O=c1cc(CO)oc(CN2CCC(Cc3ccccc3)CC2)c1O was tested, and the inhibition was -2.05%. O=C(NCCSc1ccccc1)c1ccco1 was tested, and the inhibition was 5.3%. For Cn1c(=O)n(C)c2cc(CNc3ccc(N4CCOCC4)c(C(=O)O)c3)ccc21, the inhibition was -0.23%. CCC(=O)N1CCc2cc(S(=O)(=O)NC(C(=O)N3CCc4ccccc4C3)C(C)C)ccc21 (configuration not stated) showed an inhibition of 15.3%. For Cc1ccc(C(=O)CSc2nnc(Cn3nnc4ccccc43)n2C)cc1, the inhibition was -0.39%. Cc1ccc(S(=O)(=O)N2CCN(C(=O)CCC(=O)NC3CCCc4ccccc43)CC2)cc1 (configuration not stated) was tested, and the inhibition was 1.64%. With COc1ccc(-c2nc(CS(=O)CC(=O)N3CCc4ccccc4C3)c(C)o2)cc1 (configuration not stated) the inhibition was 4.29%. O=C(Nc1ccc(Cl)cc1)c1ccsn1 showed an inhibition of -2.12%. Work on CN1CCN(CC(=O)C23CC4CC(CC(C4)C2)C3)CC1 yielded an inhibition of -16%. COc1cccc(C(CC(=O)NCCN2CCOCC2)NS(=O)(=O)c2ccc(C)cc2)c1OC (configuration not stated) was tested, and the inhibition was -2.29%. In the case of CC(=O)c1cc(-c2ccccc2)[nH]c1N1CCCC1, the inhibition is reported as 2.3%. With Cc1cccc(OCc2nnc(SCn3nnc4ccccc4c3=O)o2)c1 the inhibition was -0.48%. In the case of Cc1cc(Cl)c(S(=O)(=O)NCc2cccnc2)cc1OCC(N)=O, the inhibition is reported as 7.41%. CCCC(=O)N1c2ccccc2NC2=C(C(=O)CCC2)C1c1ccc(F)cc1 (configuration not stated) was tested, and the inhibition was 4.79%. For COc1ccc2c(c1)C=CC1(O2)N(CCO)c2ccccc2C1(C)C (configuration not stated), the inhibition was 2.88%. C=CCC(NCCCO)c1cccc(OC)c1OC (configuration not stated) was tested, and the inhibition was 0.355%. For O=C(NC(c1ccccc1)c1ccccc1)N1CCN(CCO)CC1, the inhibition was 3.62%. In the case of CCc1ccccc1NC(=O)CSc1nnc([C@@H](NC(=O)OC(C)(C)C)C(C)C)o1, the inhibition is reported as 5.22%. CC1CCC(NC(=O)c2ccc(N3CCCC3=O)cc2)CC1 (configuration not stated) showed an inhibition of -4.06%. Compound CCC1CCCCN1CCNC(=O)c1[nH]c(C)c(C(C)=O)c1C (configuration not stated) has an inhibition of 4.44%. In the case of Cc1nnc(SCC(=O)NCc2ccccc2)s1, the inhibition is reported as -1.96%. CN(CCCC(=O)Nc1nccs1)S(=O)(=O)c1ccc(Cl)cc1 gave an inhibition of 3.83%. COc1ccc(OC)c(NC(=O)CSc2nc3cccnc3n2C)c1 was tested, and the inhibition was -8.48%. c1ccc2[nH]c(-c3nc4ccccc4[nH]3)nc2c1 gave an inhibition of -5.47%. CCOC(=O)N1CCN(C(=O)c2ccc(S(=O)(=O)c3ccc(C)cc3)c(NC(C)=O)c2)CC1 gave an inhibition of 0.155%. Cc1cc(/C=N/n2cnnc2)c(C)n1-c1ccc2ncccc2c1 was tested, and the inhibition was 0.4%. In the case of Cc1cc(C)nc(-n2nc(C)cc2NC(=O)c2ccc(Br)o2)n1, the inhibition is reported as 6.29%. Work on Cc1cc(-n2nc(C)cc2C)n2ncc(-c3ccccc3)c2n1 yielded an inhibition of -1.95%. Compound Cc1ccc(S(=O)(=O)N(C)CC(=O)N2CCc3ccccc32)cc1 has an inhibition of -2.02%. With CC(=O)c1c(C)[nH]c(C(=O)NCCCN2CCCC2)c1C the inhibition was 3.25%. In the case of C=CCOc1ccc(C2/C(=C(\O)c3c(C)[nH]c(C(=O)OC)c3C)C(=O)C(=O)N2CCN(C)C)cc1 (configuration not stated), the inhibition is reported as -5.12%. CC12COC3(C(=O)Nc4ccc(Cl)cn4)CC1CCC32C (configuration not stated) gave an inhibition of 2.24%. CCOc1c(N2CCCCC2)c(=O)c1=O gave an inhibition of -3.57%. For CCOC(=O)C1=C(C)N=c2s/c(=C\C(=O)OC)c(=O)n2C1c1ccc(OC)cc1 (configuration not stated), the inhibition was 4.36%.
